Molecules are shown by their SMILES. Unmarked numbers belong to inactive results.

Luciferin 4-monooxygenase (Photinus pyralis), sequence (P08659 whole entry, looked up): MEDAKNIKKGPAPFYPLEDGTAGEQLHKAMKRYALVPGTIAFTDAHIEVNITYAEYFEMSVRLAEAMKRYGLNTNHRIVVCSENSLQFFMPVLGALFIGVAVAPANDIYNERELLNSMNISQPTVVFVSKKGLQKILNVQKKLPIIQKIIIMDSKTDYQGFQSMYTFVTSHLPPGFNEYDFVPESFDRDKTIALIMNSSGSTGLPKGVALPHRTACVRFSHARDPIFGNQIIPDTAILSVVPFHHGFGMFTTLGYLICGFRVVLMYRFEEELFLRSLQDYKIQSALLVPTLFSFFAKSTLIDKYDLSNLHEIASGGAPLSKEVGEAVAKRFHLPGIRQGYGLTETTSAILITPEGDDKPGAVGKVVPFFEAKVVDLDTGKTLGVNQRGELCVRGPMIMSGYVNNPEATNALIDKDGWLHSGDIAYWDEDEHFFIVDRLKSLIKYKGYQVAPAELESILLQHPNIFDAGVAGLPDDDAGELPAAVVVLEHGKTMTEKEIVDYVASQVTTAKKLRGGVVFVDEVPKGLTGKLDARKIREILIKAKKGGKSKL

The assay addresses Luciferin 4-monooxygenase (Photinus pyralis) (UniProt P08659). Nature of the assay: firefly luciferase enzyme inhibitors, primary screen, biochemical, luminescence, purified enzyme, 2006 set (AID 1141).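 Further: cell-free assay with purified firefly luciferase at 100 ng per well in PBS; test concentration not given here.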 To be noted: SteadyGlo luminescence, 30 min, higher = more signal, called active from +8 up or from −8 down.
In the case of `CO[C@H]1O[C@H](CO)[C@@H](OC(=O)Nc2ccccc2)[C@@H]2OC(=O)[C@H](Cc3ccccc3)C/C=C/C[C@@H](Cc3ccccc3)C(=O)O[C@@H]12`, the z-score is -0.617.
On to `CCCCC(=C=CC[C@@H](O)c1ccc(OCCO)cc1)C[C@@H](O)c1ccccn1`, for which the z-score is -1.12.
Under `C=CCC(OC(C)=O)[C@@H]1[C@@H](N(Cc2cccc3ccccc23)C(=O)c2ccc(-c3ccccc3)cc2)c2cc(OCCCO)ccc2N1C(=O)c1ccc2ccccc2n1` (some centres undefined) stands 0.222; under `COCCOC(=O)N1C(=O)[C@@]2(c3cc(C#CC4(O)CCCCCC4)ccc31)[C@H](c1ccc(OCCO)cc1)N1[C@H](c3ccccc3)[C@H](c3ccccc3)OC(=O)[C@H]1[C@@H]2C(N)=O`, -0.608.
Regarding `COc1ccc([Si](C)(C)[C@H]2[C@H](CCO)O[C@@]3(C(=O)N(Cc4ccc(N5CCOC5=O)cc4)c4ccccc43)[C@@H]2C)cc1`, the z-score is -0.605.
As for `Cc1c(-c2ccc(-c3ccc(Cl)c(Cl)c3)o2)nc(-c2ccccc2)c2c1CO[Si]2(C(C)C)C(C)C`, the z-score is -0.056.
Under `O=C1OCCC=C[C@H]2OC34C=CCN(CCN5CCOCC5)C(=O)[C@H]3N(CCCO)C(=O)[C@@H]4C12` (some centres undefined) stands -0.552.
In the case of `COC(=O)[C@@]1(Cc2ccc(F)cc2)[C@H]2c3cc(C(=O)N(C)C)n(CCO)c3C[C@H]2CN1C(=O)c1ccccc1`, the z-score is -0.683.
Consider `CC(C)C[C@H]1NC(=O)[C@@H](C)NC(=O)[C@@]23C(=O)N[C@@H](Cc4ccccc4)C2[C@H](C)[C@@]2(C)O[C@H]2C3/C=C/C/C=C\CNC1=O` (some centres undefined), for which the z-score is -0.327.

The record behind these values is PubChem BioAssay.
